Source: PubChem BioAssay AID1159580 (chemical genetic matrix, 2015)
Among all 5,500 compounds or so, about 2,000 (36%) were called active. Another 18% or so got no clear call; they are omitted. No stated cut-off is given here; in the data, active means normalized growth mostly below about 0.91 (no sharp cut-off); inconclusive means no clear call, values can overlap the other calls; inactive means mostly above about 0.92. Some of the results follow.

Assay: chemical genetic growth profiling, strain panel (AID 1159580);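 further: tested at 20 µM; growth read once vehicle control cultures reached saturation at 30 °C; 1 = growth at the plate median or of vehicle wells; lower values mean less growth of the strain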
Conditions: growth OD

Measured: normalized growth

COc1ccc2cc(CCC(C)=O)ccc2c1
inactive: S. cerevisiae deletion strains, locus YJR075W, strain HOC1, hits give low values 0.965 | S. cerevisiae deletion strains, locus YKL068W, hits give low values 0.963 | S. cerevisiae deletion strains, locus YKL085W, strain MDH1 (second series), hits give low values 0.966 | S. cerevisiae deletion strains, locus YKL085W, strain MDH1, hits give low values 0.966 | S. cerevisiae deletion strains, locus YKL160W, strain elf1, hits give low values 0.997 | S. cerevisiae deletion strains, locus YKL190W, strain CNB1, hits give low values 0.972 | S. cerevisiae deletion strains, locus YKR001C, strain vps1, hits give low values 0.932 | S. cerevisiae deletion strains, locus YKR026C, strain gcn3, hits give low values 0.984 | S. cerevisiae deletion strains, locus YKR091W, strain srl3, hits give low values 0.992 | S. cerevisiae deletion strains, locus YLL001W, strain dnm1, hits give low values 0.982 | S. cerevisiae deletion strains, locus YLL026W, hits give low values 0.991 | S. cerevisiae deletion strains, locus YLL041C, strain sdh2, hits give low values 0.996 | S. cerevisiae deletion strains, locus YLR027C, strain aat2, hits give low values 0.997 | S. cerevisiae deletion strains, locus YLR039C, strain RIC1, hits give low values 1.11 | S. cerevisiae deletion strains, locus YLR058C, strain SHM2, hits give low values 0.948 | S. cerevisiae deletion strains, locus YLR102C, strain apc9, hits give low values 0.944 | S. cerevisiae deletion strains, locus YLR113W, strain HOG1, hits give low values 0.965 | S. cerevisiae deletion strains, locus YLR221C, strain rsa3, hits give low values 0.992 | S. cerevisiae deletion strains, locus YLR258W, strain gsy2, hits give low values 0.998 | S. cerevisiae deletion strains, locus YLR262C, strain YPT6 (second series), hits give low values 1.03 | S. cerevisiae deletion strains, locus YLR262C, strain YPT6, hits give low values 1.04 | S. cerevisiae deletion strains, locus YLR268W, strain sec22, hits give low values 1.01 | S. cerevisiae deletion strains, locus YLR320W, strain mms22, hits give low values 0.971 | S. cerevisiae deletion strains, locus YLR330W, strain CHS5, hits give low values 0.951 | S. cerevisiae deletion strains, locus YLR342W, strain FKS1 (second series), hits give low values 0.885 | S. cerevisiae deletion strains, locus YLR342W, strain FKS1, hits give low values 0.993 | S. cerevisiae deletion strains, locus YLR357W, strain rsc2, hits give low values 0.992 | S. cerevisiae deletion strains, locus YLR370C, strain arc18, hits give low values 0.998 | S. cerevisiae deletion strains, locus YLR371W, strain rom2, hits give low values 0.932 | S. cerevisiae deletion strains, locus YLR384C, strain iki3, hits give low values 0.986 | S. cerevisiae deletion strains, locus YML016C, strain PPZ1, hits give low values 0.941 | S. cerevisiae deletion strains, locus YML032C, strain rad52, hits give low values 0.967 | S. cerevisiae deletion strains, locus YML120C, strain ndi1, hits give low values 0.985 | S. cerevisiae deletion strains, locus YMR058W, strain fet3, hits give low values 0.996 | S. cerevisiae deletion strains, locus YMR078C, strain ctf18, hits give low values 0.929 | S. cerevisiae deletion strains, locus YMR125W, strain sto1, hits give low values 1.01 | S. cerevisiae deletion strains, locus YMR129W, hits give low values 0.983 | S. cerevisiae deletion strains, locus YMR205C, strain PFK2, hits give low values 1.01 | S. cerevisiae deletion strains, locus YMR231W, strain pep5, hits give low values 0.999 | S. cerevisiae deletion strains, locus YMR263W, strain SAP30, hits give low values 0.923 | S. cerevisiae deletion strains, locus YMR307W, strain GAS1, hits give low values 0.917 | S. cerevisiae deletion strains, locus YNL067W, strain RPL9B, hits give low values 0.97 | S. cerevisiae deletion strains, locus YNL071W, strain lat1, hits give low values 0.987 | S. cerevisiae deletion strains, locus YNL128W, strain TEP1, hits give low values 0.963 | S. cerevisiae deletion strains, locus YNL153C, strain GIM3, hits give low values 0.975 | S. cerevisiae deletion strains, locus YNL183C, strain NPR1, hits give low values 0.91 | S. cerevisiae deletion strains, locus YNL209W, strain ssb2, hits give low values 0.995 | S. cerevisiae deletion strains, locus YNL233W, strain BNI4, hits give low values 0.972 | S. cerevisiae deletion strains, locus YNL248C, strain rpa49, hits give low values 1.02 | S. cerevisiae deletion strains, locus YNL250W, strain rad50, hits give low values 0.943 | S. cerevisiae deletion strains, locus YNL271C, strain bni1, hits give low values 0.939 | S. cerevisiae deletion strains, locus YNL298W, strain CLA4, hits give low values 0.919 | S. cerevisiae deletion strains, locus YNL322C, strain KRE1 (second series), hits give low values 0.996 | S. cerevisiae deletion strains, locus YNL322C, strain KRE1, hits give low values 0.961 | S. cerevisiae deletion strains, locus YNR049C, strain mso1, hits give low values 0.991 | S. cerevisiae deletion strains, locus YNR052C, strain pop2, hits give low values 0.972 | S. cerevisiae deletion strains, locus YOL006C, strain TOP1, hits give low values 0.672 | S. cerevisiae deletion strains, locus YOL012C, strain htz1 1.84 | S. cerevisiae deletion strains, locus YOL147C, strain pex11, hits give low values 0.939 | S. cerevisiae deletion strains, locus YOR001W, strain rrp6, hits give low values 0.979 | S. cerevisiae deletion strains, locus YOR061W, strain CKA2, hits give low values 0.947 | S. cerevisiae deletion strains, locus YOR069W, strain VPS5, hits give low values 0.97 | S. cerevisiae deletion strains, locus YOR070C, strain gyp1, hits give low values 0.991 | S. cerevisiae deletion strains, locus YOR080W, strain dia2, hits give low values 0.988 | S. cerevisiae deletion strains, locus YOR083W, strain WHI5, hits give low values 0.985 | S. cerevisiae deletion strains, locus YOR106W, strain vam3, hits give low values 1 | S. cerevisiae deletion strains, locus YOR136W, strain idh2, hits give low values 0.956 | S. cerevisiae deletion strains, locus YOR144C, strain elg1, hits give low values 0.951 | S. cerevisiae deletion strains, locus YOR231W, strain MKK1, hits give low values 0.93 | S. cerevisiae deletion strains, locus YOR265W, strain rbl2, hits give low values 0.987 | S. cerevisiae deletion strains, locus YOR270C, strain vph1, hits give low values 0.886 | S. cerevisiae deletion strains, locus YOR290C, strain snf2, hits give low values 0.977 | S. cerevisiae deletion strains, locus YOR316C, strain cot1, hits give low values 0.943 | S. cerevisiae deletion strains, locus YPL051W, strain arl3, hits give low values 0.985 | S. cerevisiae deletion strains, locus YPL055C, strain LGE1, hits give low values 0.88 | S. cerevisiae deletion strains, locus YPL078C, strain atp4, hits give low values 0.981 | S. cerevisiae deletion strains, locus YPL106C, strain sse1, hits give low values 0.96 | S. cerevisiae deletion strains, locus YPL240C, strain hsp82, hits give low values 0.992 | S. cerevisiae deletion strains, locus YPL241C, strain CIN2, hits give low values 0.96 | S. cerevisiae deletion strains, locus YPL256C, strain CLN2, hits give low values 0.911 | S. cerevisiae deletion strains, locus YPR119W, strain clb2, hits give low values 0.943 | S. cerevisiae deletion strains, locus YPR141C, strain kar3, hits give low values 0.924 | S. cerevisiae deletion strains, locus YPR163C, strain tif3, hits give low values 0.935 | S. cerevisiae deletion strains, locus YPR167C, strain met16, hits give low values 0.941 | S. cerevisiae deletion strains, strain wtn01, hits give low values 0.959 | S. cerevisiae strains, strain wild type, hits give low values 0.935
active: S. cerevisiae deletion strains, locus YKL009W, strain mrt4, hits give low values 0.86 | S. cerevisiae deletion strains, locus YLR418C, strain cdc73, hits give low values 0.78 | S. cerevisiae deletion strains, locus YML124C, strain tub3, hits give low values 0.929 | S. cerevisiae deletion strains, locus YMR223W, strain ubp8, hits give low values 0.895 | S. cerevisiae deletion strains, locus YNL307C, strain MCK1, hits give low values 0.827 | S. cerevisiae deletion strains, locus YOR184W, strain ser1, hits give low values 0.786
